The text below walks through data of PubChem BioAssay (NCI).

Some test systems named below: NCI-H23 lung; NCI-H226 lung; NCI-H322M lung; HOP-62 NSCLC; NCI-H460 lung; NCI-H522 lung; A549/ATCC NSCLC; 786-0 renal; COLO 205 colon; DU-145 prostate; K-562 leukemia; MALME-3M melanoma; MDA-MB-231 breast; RXF 393 renal; SF-268 CNS; SF-539 CNS; UACC-257 melanoma; M14 melanoma; HCT-15 colon.
Holding throughout (test): NCI-60 one-dose screen, 48 h (100 = growth as untreated, 0 = no growth, -100 = all killed)
Settings in all cases: 10 µM unless noted

This is part of a sample that, as a whole, favours compounds with a hit. Of some 83,000 tested, about 20% had one in any assay.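 Results are percent growth after 48 hours of single-concentration exposure. 100 means growth as in untreated cells, lower positive values show inhibition; negative values down to -100 show cell death.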 Unmarked numbers belong to inactive results. Active and inactive are the calls of the source. How the source made its calls: active means growth percent below 10; inactive means the rest.

Consider `Cc1cc(O)c2c(c1)C[C@H]1[C@@H]3CC[C@H]4CC(=O)CC[C@]4(C)[C@H]3CC(=O)[C@]21C`, for which the growth is 77.3% in the test with NCI-H23 lung; 94.6% with NCI-H226 lung; 104% in the test with NCI-H322M lung; 123% with HOP-62 NSCLC; 99.2% in the test on NCI-H460 lung; 73.9% with NCI-H522 lung. Besides, the growth with A549/ATCC NSCLC was 77%; with 786-0 renal, 87.8%; with COLO 205 colon, 104%; in the test with DU-145 prostate, 85.2%; with K-562 leukemia it was 53.3%; with MALME-3M melanoma it was 92.8%. The growth in the test on MDA-MB-231 breast is 86%; in the test with RXF 393 renal it was 94.1%; with SF-268 CNS, 87.6%; in the test on SF-539 CNS, 73.3%; with UACC-257 melanoma, 100%; in the test with M14 melanoma it was 80.9%. In addition, in the test with HCT-15 colon, the growth was 45.3%.
In the case of `COc1ccc(-n2nnc(C(=O)O)c2-c2cc(OC)c(OC)c(OC)c2)cc1`, the growth was 103% in the test on NCI-H23 lung; 104% in the test on NCI-H226 lung; 108% with NCI-H322M lung; 114% with HOP-62 NSCLC; 106% with NCI-H460 lung; 83.6% in the test on NCI-H522 lung. Moreover, the growth was 100% in the test on A549/ATCC NSCLC; 99.7% in the test on 786-0 renal; 104% in the test with COLO 205 colon; 116% in the test on DU-145 prostate; 95.1% in the test with K-562 leukemia; 112% in the test on MALME-3M melanoma. The growth in the test with MDA-MB-231 breast is 122%; in the test on RXF 393 renal, 105%; with SF-268 CNS it was 115%; with SF-539 CNS it was 103%; in the test with UACC-257 melanoma, 102%; in the test with M14 melanoma, 104%. For the same compound, in the test with HCT-15 colon, the growth was 101%.
Regarding `O=C(O)c1ccccc1C(=O)OC1CCCC2CCCC21` (configuration not stated), the growth is 95.1% in the test on NCI-H23 lung; 101% in the test on NCI-H226 lung; 115% in the test on NCI-H322M lung; 98.2% with HOP-62 NSCLC; 112% in the test with NCI-H460 lung; 107% with NCI-H522 lung. Further, the growth in the test on A549/ATCC NSCLC was 101%; in the test on 786-0 renal, 116%; in the test on COLO 205 colon, 117%; in the test with DU-145 prostate, 103%; with K-562 leukemia, 102%; in the test with MALME-3M melanoma, 133%. Moreover, the growth was 121% in the test with MDA-MB-231 breast; 104% in the test with RXF 393 renal; 106% in the test with SF-268 CNS; 102% with SF-539 CNS; 105% with UACC-257 melanoma; 115% in the test on M14 melanoma. Further, the growth in the test on HCT-15 colon is 92.1%.
As to `CCOC(=O)C1=NN(c2ccc(Cl)cc2)C2C3N(c4ccc(Cl)cc4)N=C(C(=O)OCC)N3c3ccccc3N12` (configuration not stated), the growth was 87% in the test with NCI-H23 lung; 107% in the test with NCI-H226 lung; 98.5% with NCI-H322M lung; 114% in the test with HOP-62 NSCLC; 106% in the test with NCI-H460 lung; 88.7% with NCI-H522 lung. Also, the growth in the test on A549/ATCC NSCLC is 99%; in the test on 786-0 renal, 95.6%; with COLO 205 colon, 128%; with DU-145 prostate, 118%; in the test with K-562 leukemia, 70.7%; in the test on MALME-3M melanoma, 132%. The growth with MDA-MB-231 breast was 103%; with RXF 393 renal, 106%; with SF-268 CNS, 102%; with SF-539 CNS it was 116%; with UACC-257 melanoma it was 119%; in the test with M14 melanoma, 102%. In the test with HCT-15 colon, the growth is 121%.
For `O=C(OCCBr)c1ccc(Cl)c([N+](=O)[O-])c1`, the growth in the test on NCI-H23 lung was 104%; in the test with NCI-H226 lung, 126%; in the test on NCI-H322M lung it was 28.6%; in the test on HOP-62 NSCLC, 131%; with NCI-H460 lung, 103%; in the test with NCI-H522 lung, 8.61% (active). Moreover, the growth with A549/ATCC NSCLC is 104%; in the test on 786-0 renal, 102%; with COLO 205 colon, 106%; in the test on DU-145 prostate, 14.6%; in the test on K-562 leukemia, 82.9%; in the test on MALME-3M melanoma, 97.2%. The growth with MDA-MB-231 breast was 92%; in the test with RXF 393 renal it was 132%; in the test on SF-268 CNS, 100%; with SF-539 CNS, 102%; in the test with UACC-257 melanoma it was 86.8%; with M14 melanoma it was 91.8%. Besides, the growth with HCT-15 colon is 90.9%.
For `COc1ccc(-c2cnnn2-c2cc(OC)c3c(c2)OCO3)cc1`, the growth is 26.6% in the test on NCI-H23 lung; 88.4% with NCI-H226 lung; 42.8% in the test on NCI-H322M lung; 30.2% in the test with HOP-62 NSCLC; 11.2% with NCI-H460 lung; -45.2% (active) with NCI-H522 lung. Besides, the growth in the test with A549/ATCC NSCLC was 18.3%; in the test on 786-0 renal, 42.3%; with COLO 205 colon, -80.4% (active); in the test with DU-145 prostate, 12.8%; with K-562 leukemia it was 0.651% (active); in the test on MALME-3M melanoma, 34.4%. The growth was 4.19% (active) with MDA-MB-231 breast; 10% with RXF 393 renal; 29.9% with SF-268 CNS; -15.2% (active) in the test with SF-539 CNS; 59.7% with UACC-257 melanoma; 10.6% in the test on M14 melanoma. Besides, the growth in the test with HCT-15 colon is 14.8%.
Turning to `O=C(/C=C/c1ccc(O)c(O)c1)N1CCN(c2ccc(Cl)cc2)CC1`, the growth in the test on NCI-H23 lung was 62.9%; in the test on NCI-H226 lung it was 63.8%; with NCI-H322M lung, 85.1%; in the test on HOP-62 NSCLC, 88.2%; in the test on NCI-H460 lung it was 46.4%; in the test with NCI-H522 lung, -3.39% (active). Moreover, the growth in the test on A549/ATCC NSCLC is 61.2%; with 786-0 renal, 73.1%; in the test on COLO 205 colon, 71.4%; in the test on DU-145 prostate, 69.4%; in the test with K-562 leukemia it was 61.8%; with MALME-3M melanoma, 66.2%. Also, the growth with MDA-MB-231 breast is 59.2%; in the test on RXF 393 renal, 58%; in the test on SF-268 CNS, 57%; in the test on SF-539 CNS, 66.4%; in the test on UACC-257 melanoma it was 81.8%; in the test with M14 melanoma, 67.8%. The growth with HCT-15 colon is 48.5%.
Take `Cc1cc(NC(=O)c2ccc(N)cc2)ccc1N=Nc1ccc2c(O)c(N=Nc3ccc(Cl)c(S(=O)(=O)O)c3)c(S(=O)(=O)O)cc2c1`: the growth is 69.9% with NCI-H23 lung; 81.9% in the test on NCI-H226 lung; 62.5% with NCI-H322M lung; 64.2% in the test with HOP-62 NSCLC; 49.7% in the test on NCI-H460 lung; 78.6% with NCI-H522 lung. The growth in the test on A549/ATCC NSCLC was 60.5%; with 786-0 renal, 110%; with COLO 205 colon it was 117%; with DU-145 prostate, 111%; with K-562 leukemia it was 62.4%; with MALME-3M melanoma, 105%. In addition, the growth is 109% in the test on MDA-MB-231 breast; 68.6% with RXF 393 renal; 89.9% with SF-268 CNS; 87.3% with SF-539 CNS; 87.5% with UACC-257 melanoma; 92.5% with M14 melanoma. Also, the growth in the test on HCT-15 colon is 83.6%.
